# PubChem BioAssay (NCI)
# This is part of a sample that, as a whole, favours compounds with a hit. Of some 83,000 tested, about 20% had one in any assay.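 Each cell line was grown in a 96-well plate and treated with one concentration of compound for 48 hours. Values below 10 were considered active.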 A number with no mark means an inactive call. The source made the active and inactive calls.
# System: MDA-MB-468 breast
# Assay: NCI-60 one-dose screen, 48 h (100 = growth as untreated, 0 = no growth, -100 = all killed)
# Settings: 10 µM unless noted
row,Compound,growth
1,Nc1ccc(Cl)c(S(=O)(=O)O)c1,99.3%
2,Clc1ccc(/C=C/c2nc(Nc3ccc(Cl)cc3)c3ccccc3n2)cc1,110%
3,FC(F)(F)c1ccccc1-c1cn2c(ccc3ccccc32)n1,105%
4,COc1ccc(-n2cc(-c3ccccc3)c3c(SCC(=O)N/N=C/c4ccc([N+](=O)[O-])cc4)ncnc32)cc1,98%
5,Nc1ccc(F)c(Cl)c1F,92.5%
6,COc1cc(C2CC(c3cccc(Nc4ccncc4)c3)=NN2C(C)=O)cc(OC)c1OC (configuration not stated),86.6%
7,CC1(C)NCCC[C@]2(C)[C@H]3CC(=O)[C@H]4[C@@H]5C[C@](C)(CO)CC[C@]5(C)CC[C@@]4(C)[C@]3(C)CC[C@@H]12,86.9%
8,Cc1cccnc1NC1OC(=O)c2ccccc21 (configuration not stated),103%
9,O=C(NCCNC(=O)Oc1cccc2ccccc12)Oc1cccc2ccccc12,103%
10,O=c1[nH]c(O)c(/C=C2/C=Nc3ccccc32)[nH]1,66.1%
11,Nc1nc(N)c2c(n1)NC(c1ccccc1)C1CCc3ccccc3C1=N2 (configuration not stated),-12.7% (active)
12,COc1cccc2ccc(CC(O)(c3ccccc3)c3ccccc3)nc12,46.7%
13,Nc1nc(N)c2c(n1)NC(c1sc(Cl)nc1Cl)CC(c1ccc3c(c1)OCO3)=N2 (configuration not stated),-13.3% (active)
14,COc1ccc(Oc2ccc(/C=N/NC(=O)CSc3nc4ccccc4c(=O)n3-c3ccc(Cl)cc3)cc2)cc1,66.8%
15,CCN(CC)CCCC(C)Nc1cnc(C(=O)Nc2cc(C)cc3cccnc23)cn1 (configuration not stated),9.36% (active)
16,COc1cccc(C(=O)NNc2nc(N3CCOCC3)nc(N3CCN(C(c4ccccc4)c4ccccc4)CC3)n2)c1,61.7%
17,Nc1nc(Nc2ccc(Cl)cc2)nn1S(=O)(=O)c1ccc(-c2ccc(F)cc2)cc1,96.2%
18,O=C1CC2(CCOCC2)Oc2ncccc21,30.4%
19,CN1CCN(CCCCCC(=O)Nc2nc(-c3cccc(NS(=O)(=O)c4cccc5c(N(C)C)cccc45)c3)cs2)CC1,74%
20,O=C(CC(CC(=O)c1ccccc1)c1ccccc1O)c1ccccc1,100%
21,ON=C(C1CCCCC1)C1CCCCC1,105%
22,Fc1ccc(/C=C/c2cc(/C=C/c3ccc(F)cc3)n(-c3cc(F)cc(F)c3)n2)cc1,108%
23,COc1ccc(/C=C/c2c(C(=O)/C=C/c3ccc(Cl)cc3)c(C)nc3ccccc23)cc1,34.7%
24,C#C[C@]1(O)CC[C@H]2[C@@H]3CC[C@H]4CC(F)(F)CC[C@]4(C)[C@H]3CC[C@@]21C,88.2%
25,Cc1nn(-c2ccc(Br)cc2)c2nc3c(nc12)C(=O)C(=O)c1ccccc1-3,95.1%
26,CN1CCN(CCCNC(=O)c2c3c(n4ccccc24)C(=O)c2ncccc2C3=O)CC1,-59.9% (active)
27,NS(=O)(=O)c1ccc(Nc2nc(N/N=C/c3ccc([N+](=O)[O-])cc3)nc(Nc3ccccc3)n2)cc1,1.11% (active)
